# Measurements: the supplement of paper PMC10849652
# Of roughly 7,900 targets only a part is listed; those with a hit were picked by preference. About 0.6% of all pairs of compound and target were hits. A number with no mark means an inactive call.
# How the values were obtained:
# Assay in all cases: log2 fold change, soluble protein after heating vs DMSO (PISA); higher = thermal stabilisation; K562 cells, 10 uM, 30 min; active = over 0.2 and 3.5 SD of the protein, either way, in both replicates (recomputed)
# [1] = compound: CC1=C(C=C(C=C1)NC(=O)C2=CC(=CC=C2)C(C)(C)C#N)NC3=CC4=C(C=C3)N=CN(C4=O)C
# Summary of the method: (§1)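 K562 cells (2×10^6 cells/mL) were treated with 10 μM compound for 30 min, and aliquots were heated for 3 min over 48°C-58°C. Pooled aliquots were extracted in PBS with 0.5% NP-40 at 4°C, and the supernatant after 21,000xg for 90 min was measured by TMTpro 16plex LC-MS/MS with channel sums equalised. Reported thermal stability, relative to control samples and from duplicates, is a log2 fold change.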
# [2] = compound: CC1=C(C=C(C=C1)NC(=O)C2=CC(=CC=C2)N(C)C)NC(=O)C3=CC=C(C=C3)O
# Summary of the method: as §1
# [3] = compound: CC1=CC=C(C=C1)SC2=C3C=C(SC3=CN=C2)C(=O)N
# Summary of the method: as §1
# [4] = compound: CC1=NC(=CC=C1)C2=C(N=C(N2)C(C)(C)C)C3=CC4=NC=CN=C4C=C3
# Summary of the method: as §1
# Nexturastat A = compound: CCCCN(Cc1ccc(C(=O)NO)cc1)C(=O)Nc1ccccc1 [Nexturastat A]
# Summary of the method: as §1
# vemurafenib = compound: CCCS(=O)(=O)Nc1ccc(F)c(C(=O)c2c[nH]c3ncc(-c4ccc(Cl)cc4)cc23)c1F [vemurafenib]
# Summary of the method: as §1
# [5] = compound: CCCS(=O)(=O)Nc1ccc(F)c(C(=O)c2c[nH]c3ncc(Cl)cc23)c1F
# Summary of the method: as §1
# [6] = compound: CCCc1cc(C)[nH]c(=O)c1CNC(=O)c1cc(-c2ccnc(N3CCN(C)CC3)c2)cc2c1cnn2C(C)C
# Summary of the method: as §1
# givinostat = compound: CCN(CC)Cc1ccc2cc(COC(=O)Nc3ccc(C(=O)NO)cc3)ccc2c1 [givinostat]
# Summary of the method: as §1
# barasertib = compound: CCN(CCCOc1ccc2c(Nc3cc(CC(=O)Nc4cccc(F)c4)[nH]n3)ncnc2c1)CCOP(=O)(O)O [barasertib]
# Summary of the method: as §1
# [7] = compound: CC[C@@H]1C(=O)N(C)c2cnc(Nc3ccc(C(=O)NC4CCN(C)CC4)cc3OC)nc2N1C1CCCC1
# Summary of the method: as §1
# volasertib = compound: CC[C@@H]1C(=O)N(C)c2cnc(Nc3ccc(C(=O)N[C@H]4CC[C@H](N5CCN(CC6CC6)CC5)CC4)cc3OC)nc2N1C(C)C [volasertib]
# Summary of the method: as §1
# [8] = compound: CC[C@H](C)N1C=C(C2=C(C=C(C=C21)C3=CN=C(C=C3)N4CCNCC4)C(=O)NCC5=C(C=C(NC5=O)C)C)C
# Summary of the method: as §1
# epoxomicin = compound: CC[C@H](C)[C@@H](C(=O)N[C@@H]([C@@H](C)O)C(=O)N[C@@H](CC(C)C)C(=O)[C@]1(CO1)C)NC(=O)[C@H]([C@@H](C)CC)N(C)C(=O)C [epoxomicin]
# Summary of the method: as §1
# [9] = compound: CCn1c(C(=O)N(C2CC2)C2CC2)cc2c3c(ncn3C)c(Nc3cc(C)n(C)n3)nc21
# Summary of the method: as §1
# [10] = compound: CCn1cc(-c2ccnc3[nH]c(-c4cccc(CN(C)C)c4)cc23)c(-c2ccc(NC(=O)N(C)C)cc2)n1
# Summary of the method: as §1
# [11] = compound: CN(C)CC(=O)Nc1ccc2[nH]c(=O)c3ccccc3c2c1
# Summary of the method: as §1
# rosiglitazone = compound: CN(CCOC1=CC=C(C=C1)C[C@H]2C(=O)NC(=O)S2)C3=CC=CC=N3 (racemic) [rosiglitazone]
# Summary of the method: as §1
# [12] = compound: CN1C2=C(C3=C1C(=O)N(N=C3)CC4=CC(=CC=C4)N)SC(=C2)S(=O)C
# Summary of the method: as §1
# [13] = compound: CN1CCC(CNc2ccc3ncc(-c4cccc(OC(F)(F)F)c4)n3n2)CC1
# Summary of the method: as §1
# Sequence of UniProt P24666 (P24666 whole entry, looked up): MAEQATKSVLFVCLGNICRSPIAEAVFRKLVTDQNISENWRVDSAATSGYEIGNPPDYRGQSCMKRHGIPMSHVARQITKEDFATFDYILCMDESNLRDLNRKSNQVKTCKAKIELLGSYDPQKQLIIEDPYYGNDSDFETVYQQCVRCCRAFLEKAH
# Sequence of UniProt Q9NP58 (Q9NP58 whole entry, looked up): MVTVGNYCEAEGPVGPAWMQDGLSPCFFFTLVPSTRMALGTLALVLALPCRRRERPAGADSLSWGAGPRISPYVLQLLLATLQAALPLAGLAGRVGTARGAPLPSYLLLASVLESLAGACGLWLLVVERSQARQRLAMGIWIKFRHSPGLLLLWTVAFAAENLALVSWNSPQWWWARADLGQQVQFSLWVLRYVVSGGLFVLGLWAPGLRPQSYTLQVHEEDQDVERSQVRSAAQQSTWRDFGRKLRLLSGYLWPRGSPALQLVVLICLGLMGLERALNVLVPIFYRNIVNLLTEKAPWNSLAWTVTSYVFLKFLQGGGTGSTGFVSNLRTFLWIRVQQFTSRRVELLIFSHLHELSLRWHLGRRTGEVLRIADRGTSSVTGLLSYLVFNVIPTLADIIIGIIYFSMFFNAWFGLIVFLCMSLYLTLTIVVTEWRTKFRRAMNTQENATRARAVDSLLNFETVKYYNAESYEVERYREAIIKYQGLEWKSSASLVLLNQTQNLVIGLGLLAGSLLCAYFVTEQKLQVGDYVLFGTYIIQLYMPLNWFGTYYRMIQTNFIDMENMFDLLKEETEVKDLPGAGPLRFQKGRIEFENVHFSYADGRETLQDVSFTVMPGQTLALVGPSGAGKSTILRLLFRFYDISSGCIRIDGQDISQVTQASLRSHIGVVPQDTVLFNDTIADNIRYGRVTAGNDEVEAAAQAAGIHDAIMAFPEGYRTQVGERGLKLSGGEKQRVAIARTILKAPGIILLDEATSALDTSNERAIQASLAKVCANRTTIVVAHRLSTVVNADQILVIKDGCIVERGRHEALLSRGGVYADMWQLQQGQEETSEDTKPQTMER
# Sequence of UniProt Q8N6T3 (Q8N6T3 whole entry, looked up): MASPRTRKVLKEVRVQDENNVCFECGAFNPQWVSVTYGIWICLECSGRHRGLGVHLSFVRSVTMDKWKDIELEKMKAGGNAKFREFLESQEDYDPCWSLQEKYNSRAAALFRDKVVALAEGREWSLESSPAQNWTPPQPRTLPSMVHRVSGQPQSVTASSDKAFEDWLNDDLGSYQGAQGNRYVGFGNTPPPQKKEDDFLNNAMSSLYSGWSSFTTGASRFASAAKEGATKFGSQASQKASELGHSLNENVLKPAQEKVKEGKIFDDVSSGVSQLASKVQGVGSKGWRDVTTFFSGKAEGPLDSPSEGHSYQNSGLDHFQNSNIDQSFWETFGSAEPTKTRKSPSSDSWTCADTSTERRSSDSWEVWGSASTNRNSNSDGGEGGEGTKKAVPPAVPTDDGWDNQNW
# Sequence of UniProt P40616 (P40616 whole entry, looked up): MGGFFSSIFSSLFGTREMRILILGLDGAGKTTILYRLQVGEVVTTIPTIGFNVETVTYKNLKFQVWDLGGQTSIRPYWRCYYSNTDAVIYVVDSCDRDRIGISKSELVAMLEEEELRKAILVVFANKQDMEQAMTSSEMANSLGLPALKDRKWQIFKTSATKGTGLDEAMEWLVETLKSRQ
# Sequence of UniProt Q15904 (Q15904 whole entry, looked up): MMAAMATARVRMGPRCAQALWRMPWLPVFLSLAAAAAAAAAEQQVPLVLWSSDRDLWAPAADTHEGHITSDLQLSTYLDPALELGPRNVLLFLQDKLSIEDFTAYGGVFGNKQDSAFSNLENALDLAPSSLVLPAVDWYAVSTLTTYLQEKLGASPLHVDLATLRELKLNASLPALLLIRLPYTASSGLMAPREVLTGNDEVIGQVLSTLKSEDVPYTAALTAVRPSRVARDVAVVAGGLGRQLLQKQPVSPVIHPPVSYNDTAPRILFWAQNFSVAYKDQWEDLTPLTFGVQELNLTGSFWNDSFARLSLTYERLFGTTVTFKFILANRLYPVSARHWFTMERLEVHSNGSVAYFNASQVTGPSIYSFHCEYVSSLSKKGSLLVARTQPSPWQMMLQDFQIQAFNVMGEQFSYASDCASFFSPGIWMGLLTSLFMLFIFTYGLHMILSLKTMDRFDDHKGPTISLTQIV
# Sequence of UniProt Q9H8Y5 (Q9H8Y5 whole entry, looked up): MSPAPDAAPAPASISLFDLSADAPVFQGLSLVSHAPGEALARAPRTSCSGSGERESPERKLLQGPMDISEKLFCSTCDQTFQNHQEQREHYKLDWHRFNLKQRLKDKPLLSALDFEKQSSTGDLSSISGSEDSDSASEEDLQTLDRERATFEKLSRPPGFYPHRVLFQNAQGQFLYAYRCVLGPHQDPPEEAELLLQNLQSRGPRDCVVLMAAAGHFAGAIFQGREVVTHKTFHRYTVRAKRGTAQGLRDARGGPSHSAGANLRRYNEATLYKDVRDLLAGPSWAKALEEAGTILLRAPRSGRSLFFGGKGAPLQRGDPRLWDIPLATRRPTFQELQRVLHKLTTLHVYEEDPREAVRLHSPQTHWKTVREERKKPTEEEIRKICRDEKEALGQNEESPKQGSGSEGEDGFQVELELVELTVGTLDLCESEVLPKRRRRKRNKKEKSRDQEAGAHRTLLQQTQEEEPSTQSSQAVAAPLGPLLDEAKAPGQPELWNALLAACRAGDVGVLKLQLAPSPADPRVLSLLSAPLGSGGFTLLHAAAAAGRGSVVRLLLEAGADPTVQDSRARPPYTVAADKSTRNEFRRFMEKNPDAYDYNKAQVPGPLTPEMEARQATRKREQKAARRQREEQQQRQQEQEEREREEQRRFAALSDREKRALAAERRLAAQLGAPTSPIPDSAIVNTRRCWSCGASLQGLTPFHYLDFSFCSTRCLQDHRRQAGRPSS
# Sequence of UniProt O14981 (O14981 whole entry, looked up): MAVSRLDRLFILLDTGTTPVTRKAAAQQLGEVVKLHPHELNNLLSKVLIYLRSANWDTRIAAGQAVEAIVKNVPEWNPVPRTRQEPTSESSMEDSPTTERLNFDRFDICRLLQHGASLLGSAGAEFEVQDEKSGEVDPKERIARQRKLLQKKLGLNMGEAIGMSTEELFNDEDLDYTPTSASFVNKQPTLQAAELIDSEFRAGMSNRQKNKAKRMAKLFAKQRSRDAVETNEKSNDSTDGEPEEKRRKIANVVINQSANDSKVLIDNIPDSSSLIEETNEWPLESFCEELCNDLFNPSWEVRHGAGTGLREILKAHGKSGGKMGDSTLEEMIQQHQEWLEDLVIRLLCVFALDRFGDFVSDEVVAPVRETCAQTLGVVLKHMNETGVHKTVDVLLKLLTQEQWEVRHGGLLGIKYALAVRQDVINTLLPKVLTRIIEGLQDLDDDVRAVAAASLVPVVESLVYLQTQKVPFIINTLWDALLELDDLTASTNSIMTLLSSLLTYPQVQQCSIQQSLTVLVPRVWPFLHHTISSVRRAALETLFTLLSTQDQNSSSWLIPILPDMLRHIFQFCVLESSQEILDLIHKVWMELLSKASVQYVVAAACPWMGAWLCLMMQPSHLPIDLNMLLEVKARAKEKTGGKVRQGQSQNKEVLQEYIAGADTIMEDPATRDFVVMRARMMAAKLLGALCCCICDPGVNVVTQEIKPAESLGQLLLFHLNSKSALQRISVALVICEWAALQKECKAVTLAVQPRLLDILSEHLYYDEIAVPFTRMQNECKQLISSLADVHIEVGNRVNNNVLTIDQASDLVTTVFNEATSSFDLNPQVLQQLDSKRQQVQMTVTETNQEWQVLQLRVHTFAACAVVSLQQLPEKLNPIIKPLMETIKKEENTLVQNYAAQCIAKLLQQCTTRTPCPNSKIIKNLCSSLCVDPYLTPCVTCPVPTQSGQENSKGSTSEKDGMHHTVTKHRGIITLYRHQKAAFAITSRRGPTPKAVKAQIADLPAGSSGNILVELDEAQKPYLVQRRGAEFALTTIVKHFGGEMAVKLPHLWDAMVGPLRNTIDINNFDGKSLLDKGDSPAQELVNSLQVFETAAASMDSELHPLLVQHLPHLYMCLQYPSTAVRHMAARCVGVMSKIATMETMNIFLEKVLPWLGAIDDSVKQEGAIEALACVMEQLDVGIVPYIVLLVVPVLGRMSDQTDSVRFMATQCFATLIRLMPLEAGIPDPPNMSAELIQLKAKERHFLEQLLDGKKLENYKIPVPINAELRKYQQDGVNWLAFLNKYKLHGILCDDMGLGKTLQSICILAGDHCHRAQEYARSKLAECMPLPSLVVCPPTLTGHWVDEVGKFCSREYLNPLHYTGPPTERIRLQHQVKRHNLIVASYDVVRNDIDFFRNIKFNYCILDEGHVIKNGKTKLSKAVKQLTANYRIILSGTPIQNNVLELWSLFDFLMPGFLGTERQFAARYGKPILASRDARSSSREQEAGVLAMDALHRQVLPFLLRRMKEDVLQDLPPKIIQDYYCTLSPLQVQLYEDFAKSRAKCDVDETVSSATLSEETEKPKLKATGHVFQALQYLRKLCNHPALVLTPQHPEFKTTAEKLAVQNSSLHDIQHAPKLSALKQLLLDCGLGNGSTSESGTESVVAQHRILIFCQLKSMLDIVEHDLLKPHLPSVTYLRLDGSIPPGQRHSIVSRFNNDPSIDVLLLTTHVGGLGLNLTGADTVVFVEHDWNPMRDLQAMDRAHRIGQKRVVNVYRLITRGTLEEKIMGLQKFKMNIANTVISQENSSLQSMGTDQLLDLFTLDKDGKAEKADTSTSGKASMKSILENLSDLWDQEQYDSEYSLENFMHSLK
# Sequence of UniProt P30043 (P30043 whole entry, looked up): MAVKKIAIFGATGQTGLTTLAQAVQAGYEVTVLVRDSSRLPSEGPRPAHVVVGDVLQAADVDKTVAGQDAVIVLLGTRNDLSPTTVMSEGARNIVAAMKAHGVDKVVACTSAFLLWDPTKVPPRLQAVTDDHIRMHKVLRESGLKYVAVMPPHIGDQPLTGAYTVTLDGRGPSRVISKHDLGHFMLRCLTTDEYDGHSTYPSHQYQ
# Sequence of UniProt P56385 (P56385 whole entry, looked up): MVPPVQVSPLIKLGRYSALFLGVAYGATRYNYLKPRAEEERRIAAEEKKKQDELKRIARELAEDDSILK
# Sequence of UniProt Q8WUW1 (Q8WUW1 whole entry, looked up): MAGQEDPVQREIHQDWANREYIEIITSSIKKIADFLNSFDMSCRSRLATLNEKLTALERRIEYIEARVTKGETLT
Target,log2 fold change [1],log2 fold change [2],log2 fold change [3],log2 fold change [4],log2 fold change (Nexturastat A),log2 fold change (vemurafenib),log2 fold change [5],log2 fold change [6],log2 fold change (givinostat),log2 fold change (barasertib),log2 fold change [7],log2 fold change (volasertib),log2 fold change [8],log2 fold change (epoxomicin),log2 fold change [9],log2 fold change [10],log2 fold change [11],log2 fold change (rosiglitazone),log2 fold change [12],log2 fold change [13]
BLVRB (UniProt P30043),0.094,-0.023,-0.025,0.027,-0.014,0.069,0.063,0.037,0.03,0.025,0.008,0.046,0.012,0.161,0.023,-0.078,0.014,0.017,-0.049,0.127
ANKZF1 (UniProt Q9H8Y5),0.011,0,-0.055,-0.059,0.399,-0.011,-0.042,0.132,0.195,0.04,-0.063,-0.055,0.036,-0.001,-0.036,0.004,-0.076,-0.002,0.214,0.066
BRK1 isoform 2 (UniProt Q8WUW1),-0.055,-0.076,0.103,0.069,-0.02,0.044,-0.004,0.002,0.022,0.032,0.074,-0.021,-0.02,0.497 (active),0.021,-0.009,0.031,0.011,-0.053,0.137
ACP1 isoform 2 (UniProt P24666),0.008,-0.013,0.025,-0.008,0.08,0.031,0.026,0.043,0.058,0.074,0.034,0.055,0.063,0.012,-0.1,-0.083,0.05,0.027,0.014,-0.07
ATP5ME (UniProt P56385),0.036,-0.037,0.031,0.011,-0.035,-0.003,-0.041,-0.041,0.027,0.007,0.004,0.038,-0.048,0.075,-0.002,0.002,-0.054,-0.013,0.018,0.069
AP2M1 (UniProt Q96CW1),0.022,-0.019,-0.023,0.002,0.073,-0.006,0.014,-0.049,0.031,-0.074,0.072,-0.041,0,0.002,0.013,-0.006,-0.046,-0.018,0.023,0.006
ATP1A1 (UniProt P05023),0.002,0.01,0.015,0.025,-0.019,0.017,0.005,0.068,-0.001,-0.02,0.058,0.059,-0.029,-0.025,0.021,-0.026,-0.009,-0.004,-0.053,0.26 (active)
ACP2 (UniProt P11117),-0.014,-0.013,0.029,-0.027,-0.08,0.017,-0.023,-0.038,0,0.016,-0.156,-0.151,-0.068,0.019,0.004,-0.02,-0.029,0.006,0.013,-0.14
AFDN isoform 5 (UniProt P55196),-0.031,-0.049,0,0.087,-0.033,0.021,0.023,0.007,0.062,0.015,-0.072,-0.254 (active),0.05,0.047,-0.047,-0.099,0.008,0.044,-0.003,-0.353 (active)
ATP6AP1 (UniProt Q15904),0.009,-0.025,0.004,-0.027,0.114,-0.003,-0.018,-0.009,0.038,0.016,-0.05,-0.02,0.033,0.09,0.011,0.037,-0.074,0,0.098,0.016
ABCB6 (UniProt Q9NP58),0.085,-0.084,0.019,0.019,0.001,0.073,-0.022,-0.041,-0.002,0.008,-0.131,-0.051,0.001,-0.009,0,-0.019,0.061,0.027,-0.053,-0.123
BTAF1 (UniProt O14981),-0.033,0.07,-0.035,0.011,-0.064,-0.003,0.041,-0.018,0.009,0.038,-0.087,-0.265 (active),0.061,0.086,-0.047,-0.07,0.027,-0.042,-0.055,-0.09
ADH5 (UniProt P11766),0.004,0.008,0.043,0.009,-0.103,-0.007,0.008,-0.046,-0.01,-0.023,0.01,0.02,-0.024,-0.016,0.043,-0.001,-0.01,0.026,-0.052,-0.02
ARL1 (UniProt P40616),0.057,-0.012,0.162,0.054,-0.119,0.037,0.116,0.071,0.07,0.007,0.072,-0.113,0.023,0.028,0.014,-0.05,0.025,0.032,-0.157,0.059
ACO2 (UniProt Q99798),0.071,-0.063,0.012,0.035,-0.073,0.055,0.027,-0.003,-0.014,0.037,0.043,0.037,0.022,0.046,-0.011,-0.115,0.055,-0.023,-0.118,-0.344 (active)
ARFGAP1 (UniProt Q8N6T3),-0.053,-0.168,0.107,0.034,0.038,0.085,0.124,0.016,0.029,0.1,-0.182,-0.545 (active),0.056,0.026,-0.042,0.008,0.036,-0.003,-0.016,0.068
